The list is not random: actives were taken first. Their share in the collection is about 1.8%.
LYPLA2 counter: blocks human lysophospholipase 2, a PME1 counter-screen. inhibition, % at 5.9 µM. recombinant LYPLA2, FP-Rh probe fluorescence polarization. AID 2177. 320,000 compounds, 0.38% hits;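 active = inhibition above the screen-wide mean plus 3 SD, limit set per campaign, cut at about 26% in these data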;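 note: 0% = LYPLA2 with DMSO and 100% = wells lacking LYPLA2 enzyme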
Target sequence (O95372 whole entry, looked up): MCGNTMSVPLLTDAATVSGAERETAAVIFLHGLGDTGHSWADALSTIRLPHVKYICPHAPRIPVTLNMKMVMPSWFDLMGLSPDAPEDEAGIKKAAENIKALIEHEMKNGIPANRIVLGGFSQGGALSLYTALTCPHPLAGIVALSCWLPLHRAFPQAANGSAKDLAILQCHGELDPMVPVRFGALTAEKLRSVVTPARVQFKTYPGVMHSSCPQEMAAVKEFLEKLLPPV
GSTO1 inh: GSTO1 inhibition, counter-screen for RBBP9 inhibitors; recombinant GSTO1, activity-based probe fluorescence polarization; inhibition, % at 5.96 µM; 300,000 compounds, 1.1% hits; AID 1974;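 active = inhibition above the campaign mean inhibition plus 3 SD, cut at about 35% in these data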;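 note: 0% = GSTO1-1 with DMSO and 100% = wells lacking GSTO1-1 enzyme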
Target sequence (P78417 whole entry, looked up): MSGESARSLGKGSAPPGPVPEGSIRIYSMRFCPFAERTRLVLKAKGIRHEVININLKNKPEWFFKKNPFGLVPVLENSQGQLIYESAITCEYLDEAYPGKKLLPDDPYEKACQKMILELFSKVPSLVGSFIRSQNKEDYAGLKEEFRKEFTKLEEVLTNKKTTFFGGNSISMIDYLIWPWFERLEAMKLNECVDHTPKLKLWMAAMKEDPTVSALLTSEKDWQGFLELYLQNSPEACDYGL
LYPLA1 inh: blocks human lysophospholipase 1, a PME1 counter-screen. recombinant LYPLA1, FP-Rh probe fluorescence polarization. inhibition, % at 5.9 µM. 320,000 compounds, 0.16% hits. AID 2174;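 active = inhibition above the mean of all tested compounds plus 3 SD, set per campaign, cut at about 14% in these data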;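 note: inhibitors block serine hydrolase probe labeling of LYPLA1 so polarization falls; 0% = enzyme with DMSO and 100% = wells lacking LYPLA1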
Target sequence (O75608 whole entry, looked up): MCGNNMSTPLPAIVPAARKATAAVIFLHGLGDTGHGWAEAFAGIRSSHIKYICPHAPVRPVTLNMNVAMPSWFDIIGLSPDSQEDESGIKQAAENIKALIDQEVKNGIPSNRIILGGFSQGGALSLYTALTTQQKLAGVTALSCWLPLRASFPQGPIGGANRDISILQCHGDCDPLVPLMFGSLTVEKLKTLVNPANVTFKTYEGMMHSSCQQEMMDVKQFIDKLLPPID
Fam108B counter: Fam108B inhibition, counter-screen for RBBP9 inhibitors; 300,000 compounds, 0.33% hits; inhibition, % at 9.51 µM; recombinant Fam108B, FP-Rh probe fluorescence polarization;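 active = inhibition above the screen mean inhibition plus 3 SD, computed separately per campaign, cut at about 18% in these data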;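 note: inhibitors lower polarization as less probe binds the enzyme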
PME-1 primary: blocks human protein phosphatase methylesterase 1; Q9Y570; recombinant PME-1, FP-Rh probe fluorescence polarization; inhibition, % at 5.9 µM; 320,000 compounds, 0.53% hits; AID 2130;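 active = inhibition above the campaign mean of all compounds plus 3 SD, cut at about 26% in these data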;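 note: competitive labeling of PME-1 active site by serine hydrolase directed probe; 0% = PME-1 with DMSO and 100% = wells lacking PME-1 enzyme; inhibitors block probe labeling so polarization falls and inhibition rises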
PAD4 inh: inhibitors of human PAD4. Q9UM07. recombinant PAD4, RCA probe fluorescence polarization. inhibition, % at 6.36 µM. 330,000 compounds, 0.41% hits. AID 485272;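 active = percent inhibition above a cutoff equal to the mean of all tested compounds plus 3 SD, cut at about 15% in these data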;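 note: 0% = PAD4 with RCA probe and DMSO and 100% = probe without PAD4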
Fam108b confirm: confirmation of mouse Fam108b serine hydrolase inhibitors | shares compounds with Fam108B counter | recombinant Fam108b, FP-Rh probe fluorescence polarization | inhibition, % at 9.51 µM | 930 compounds, 44% hits | AID 1978;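 active = inhibition above a limit from the primary screen, the mean over all compounds plus 3 SD, cut at about 19% in these data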;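 note: 0% = median of active Fam108b wells and 100% = catalytically dead S170A mutant; inhibitors free the probe so polarization falls as inhibition rises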
Fam108b inh: inhibits mouse Fam108b in gel-based ABPP; recombinant Fam108b, fluorophosphonate probe; shares compounds with Fam108B counter; inhibition, % at 20 µM; 260 compounds, 44% hits; in the data active = inhibition above about 40%
GSTO1 confirm: GSTO1 (human) inhibition, confirmation; inhibition, % at 5.96 µM; recombinant GSTO1, probe fluorescence polarization; 2,400 compounds, 54% hits; shares compounds with GSTO1 inh;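 active = inhibition above the primary screen's cutoff, its mean inhibition plus 3 SD, cut at about 35% in these data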;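 note: loss of polarization as inhibitors block binding of rhodamine sulfonate ester activity probe; 0% = GSTO1 with DMSO and 100% = wells lacking GSTO1 enzyme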
LYPLA1 conf: LYPLA1 (human) inhibition, confirmation counter-screen | recombinant LYPLA1, FP-Rh probe fluorescence polarization | 480 compounds, 69% hits | inhibition, % at 5.9 µM | shares compounds with LYPLA1 inh;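 active = mean inhibition across replicates above the hit cutoff set in the primary screen, cut at about 15% in these data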;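 note: loss of FP-Rh probe labeling of LYPLA1 seen as lower polarization; 0% = LYPLA1 with DMSO and 100% = wells lacking LYPLA1 enzyme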
* = called active by the depositor; . = no result given; + = active, no number; ! = a repeat was not active.

SMILES	LYPLA2 counter	GSTO1 inh	LYPLA1 inh	Fam108B counter	PME-1 primary	PAD4 inh	Fam108b confirm	GSTO1 confirm	others
Cc1nc(S/C(=C/c2ccc(-c3ccc(C(=O)O)cc3)o2)C(=O)O)n[nH]1	-3.7	-37.7	-2.6	2.9	-5.2	-4.2	.	.
O=C(Nc1ccccc1)c1ccc2nc(-c3ccco3)c(-c3ccco3)nc2c1	-14.0	57.3*	-22.4	47.7*	8.1	-18.6	8.5	12.8
Cc1onc(-c2ccccc2)c1C(=O)Nc1ccc(Cl)c(S(=O)(=O)N2CCOCC2)c1	3.6	.	2.9	.	3.6	1.7	.	.
CCN1CCN(C2=C(NS(=O)(=O)c3ccc(C)cc3)C(=O)c3ccccc3C2=O)CC1	4.2	29.8	5.7	-0.4	5.4	-12.5	.	.
Oc1cccc2cc3cccc(O)c3c(O)c12	-7.7	26.1	-22.2	25.1*	20.1	-11.4	4.4	.	Fam108b inh=55.0*
O=C(NCCO)Nc1ccc2nc(-c3ccco3)c(-c3ccco3)nc2c1	3.7	65.3*	-7.0	67.6*	24.7	18.4*	45.4*	41.7*	Fam108b inh=0.0
O=[N+]([O-])c1cc(C2Nc3cccc4cccc(c34)N2)ccc1Cl	-11.4	9.8	-15.1	1.1	17.7	3.4	.	.
CCN(CC)c1ccc2c(-c3ccc(S(=O)(=O)O)cc3S(=O)(=O)[O-])c3ccc(=[N+](CC)CC)cc-3oc2c1	-15.7	197.6*	-4.6	89.6*	+	.	165.5*	+
COc1ccc(OC)c(NC(=O)Nc2ccc3c(c2)OCO3)c1	-3.1	5.8	-1.8	10.7	13.5	-2.9	.	.
CCCCCCCCCCCCCCCC[n+]1ccc(/C=N/O)cc1	24.0	3.0	14.9*	40.8*	56.4*	5.6	44.5*	.	LYPLA1 conf=19.6*
O=c1c(O)c(-c2cc(O)c(O)c(O)c2)oc2cc(O)cc(O)c12	-21.7	78.8*	-31.3	30.9*	18.5	-6.3	-26.7	48.0*
O=C(N/N=C/c1cc([N+](=O)[O-])ccc1O)c1c[nH]c2ccccc12	-9.5	-6.6	-4.8	9.7	12.6	4.0	.	.
COc1ccc(C(NC(=O)CC(C)C)c2c(O)ccc3ccccc23)cc1 (configuration not stated)	-0.6	5.3	-4.0	-4.0	-4.1	1.7	.	.
Oc1ccc(/C=N/Nc2ccc(Cl)nn2)c(O)c1O	1.1	71.0*	-4.6	23.4*	-2.7	6.3	-7.5	14.6
O=S1(=O)CC2NC(=S)N(c3cccc(Br)c3)C2C1 (configuration not stated)	0.8	-0.6	2.9	-3.7	-0.2	0.8	.	.
O=C(N/N=C/c1cc(Cl)c(O)c(Cl)c1)c1cc2c(ccc3ccccc32)o1	7.3	37.2*	24.1*	36.9*	57.2*	-2.4	51.9*	.	LYPLA1 conf=8.8
c1cc2[nH]snc2c2nc(C3CC3)nc12	6.1	11.0	2.9	4.0	2.3	-2.1	.	.
Cc1cc(C)c(Nc2cc(S(=O)(=O)O)c(N)c3c2C(=O)c2ccccc2C3=O)c(C)c1	27.3*	80.4*	55.0*	69.5*	63.9*	9.2	92.8*	88.2*
O=c1/c(=C\c2cc([N+](=O)[O-])cc([N+](=O)[O-])c2O)sc2nc3ccccc3n12	6.2	-20.4	15.8*	52.0*	3.7	-19.2	39.4*	.	LYPLA1 conf=-1.9
Cc1nc(S/C(=C/c2ccc(-c3cc(Cl)ccc3C)o2)C(=O)O)n[nH]1	14.6	3.0	25.8*	24.9*	34.2*	0.5	18.3*	.	LYPLA1 conf=27.6*
Oc1ccc(/C=N/Nc2cccc3cccnc23)c(O)c1	7.8	38.0*	0.2	20.6*	35.7*	-0.8	20.7*	5.6
Cc1nn(Cc2ccccc2)c2c1C(c1cccnc1)C(C#N)=C(N)O2 (configuration not stated)	-4.7	15.9	-2.2	0.4	0.7	-0.1	.	.
Cc1cccc(/N=C/c2nc(-c3ccccc3Br)oc2O)n1	19.6	-7.9	3.0	27.1*	4.5	2.6	36.9*	.
CCN(CC)c1ccc(/C=C(\C#N)C(=O)c2ccc(Br)cc2)cc1	25.5	-43.3	32.2*	60.9*	14.8	-10.8	54.0*	.	Fam108b inh=0.0;LYPLA1 conf=76.9*
COc1ccc(NC(=S)NNc2ccc(S(=O)(=O)Nc3ccccc3C(=O)O)cc2[N+](=O)[O-])cc1	8.8	67.0*	3.8	51.8*	49.8*	8.6	15.4	80.3*
SMILES	LYPLA2 counter	GSTO1 inh	LYPLA1 inh	Fam108B counter	PME-1 primary	PAD4 inh	Fam108b confirm	GSTO1 confirm	others
C=CCc1ccccc1OCC(=O)NNC(=S)NCc1ccccc1	2.4	0.9	4.7	1.6	0.9	-5.8	.	.
CN(C)c1ccc(C(=S)NCc2ccco2)cc1	5.2	8.9	-0.2	2.9	4.5	-4.5	.	.
O=C(c1ccc(OCCN2CCCCC2)cc1)c1c(-c2ccc(O)cc2)sc2cc(O)ccc12	-1.2	-45.5	-7.8	20.7*	6.0	-3.1	24.0*!	.
O=C(O)c1ccccc1N/N=C/c1cc(Br)cc(Br)c1O	11.7	23.4	28.6*	26.7*	49.4*	-3.6	18.9*	.	LYPLA1 conf=23.1*
NC(=O)CC(NC(=O)Cc1ccc(Cl)cc1)c1ccc(NCCOc2ccccc2)c([N+](=O)[O-])c1 (configuration not stated)	-2.6	21.5	-3.6	4.6	-7.2	3.9	.	.
COc1ccccc1N1CCN(C(=O)CNS(=O)(=O)c2ccc(Br)s2)CC1	-5.1	-5.3	-3.0	-1.4	-1.0	-3.0	.	.
COc1cc2[nH]c(=S)n(Cc3ccc(C)cc3)c(=O)c2cc1OC	-4.9	1.5	-4.2	-1.4	5.3	1.8	.	.
CC(C)CNC(=O)C(=O)NCC1OCCN1S(=O)(=O)c1cccs1 (configuration not stated)	11.3	0.7	2.3	3.2	2.3	-4.9	.	.
COc1ccc(CN=Cc2[nH]c3ccc(Br)c(Cl)c3c2O)cc1	4.1	52.0*	-3.9	18.8*	13.9	-19.9	11.9	1.8
COc1ccccc1Oc1c(C)oc2c(CN3CCN(CCO)CC3)c(O)ccc2c1=O	45.6*	67.4*	54.9*	46.9*	40.9*	90.3*	-7.2	8.3
Cc1ccc2nc(/C(C#N)=C/c3ccc(O)c(O)c3)[nH]c2c1	-16.1	46.1*	-18.7	30.9*	28.8*	-18.5	17.4	50.7*
Cn1nc(C(=O)OCC(=O)NC2CCS(=O)(=O)C2)c2ccccc2c1=O (configuration not stated)	4.3	4.4	1.0	1.4	3.7	-6.5	.	.

Source: PubChem
